An excerpt weighted towards active compounds, which were near 6.5% of everything screened.
HCMV inh: qHTS Assay for inhibitors of the human cytomegalovirus (HCMV). HFF cells, HCMV-luciferase reporter, 72 h; stronger effect = lower value. activity change, negative = inhibition, % at 57.5 µM. 410,000 tested, 4.5% active. AID 1259415, 2018; in the data active means activity change below about -60%; inconclusive means no clear call, values can overlap the other calls; inactive means above about -39%
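Luciferase read-out from HCMV-luciferase-infected HFFs (MOI 1 PFU/cell) 72 h post infection at 37C; compounds added after 16 h cell attachment; activity normalized between buffer-only basal and Salinomycin (10uM) inhibitor controls.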
VACV mCherry inh: qHTS for Stage-Specific Inhibitors of Vaccinia Orthopoxvirus: mCherry Reporter Primary qHTS. Vaccinia virus mCherry reporter infection, fluorescence. Potency, µM (series often up to 36.5 µM), for inactives: at the top dose activity change, negative = inhibition, hits mostly inhibitors. 310,000 tested, 0.63% active. AID 720579, 2013; calls by dose curve; tested in A549 cells; further: potency means the concentration at half of the fitted maximal effect; nearly all actives have a fitted effect of over 35% in size
MARV entry inh: qHTS for inhibitors of binding or entry into cells for Marburg Virus. Marburg virus pseudotyped entry inhibition, cell reporter. Potency, µM (titrated, usually from 37.8 µM), for inactives: at the top dose activity change, negative = inhibition, most hits filed as inhibitors. 300,000 tested, 1.8% active; calls by dose curve; tested in HEK293 cells; further: potency means the concentration at half of the fitted maximal effect
FMDV inh: High Throughput Screening for Foot and Mouth Disease Virus Antivirals | FMDV antiviral cell-based qHTS | Potency, µM (top dose mostly 57.9 µM), for the others: at the top dose activity change, negative = inhibition, usual class: inhibitors | 410,000 tested, 1.2% active; calls by dose curve; tested in HEK293T cells; further: read-out not given here; potency means the concentration at half of the fitted maximal effect; nearly all actives have a fitted effect of over 45% in size
Vaccinia Venus: qHTS for Stage-Specific Inhibitors of Vaccinia Orthopoxvirus: Venus Reporter Primary qHTS. 330,000 tested, 0.46% active. Vaccinia virus Venus reporter expression, fluorescence. AID 720580, 2013. Potency, µM (highest dose often 36.5 µM), without a hit: at the highest dose activity change, negative = inhibition, hits mostly inhibitors; calls by dose curve; tested in A549 cells; further: potency means the concentration at half of the fitted maximal effect; nearly all actives have a fitted effect of over 30% in size
Lassa entry inh: qHTS for Inhibitors of binding or entry into cells for Lassa Virus; Lassa virus pseudotype entry inhibition, cell reporter; Potency, µM (titrated, usually from 37.9 µM), without a hit: at the top dose activity change, negative = inhibition, actives largely listed as inhibitors; 300,000 tested, 1.2% active; AID 540256, 2011; calls by dose curve; tested in HEK293 cells; further: potency means the concentration at half of the fitted maximal effect; nearly all actives have a fitted effect of over 50% in size
The depositor's hits bear a star; i = inactive; ? = inconclusive; . = no result shown; ! = not confirmed by another sample; [ ] = another dose, or the depositor's remark. On the % scale 0 is the no-effect control and ±100 the full control effect.

SMILES	HCMV inh	VACV mCherry inh	MARV entry inh	FMDV inh	Vaccinia Venus	Lassa entry inh
COc1cc2c(cc1OC)CN(C(=O)CSc1ccccc1C)CC2	-38	i	16%	?	-18%	2%
C/C(N)=C(/C#N)C(=O)COC(=O)Cc1coc2cc(C)ccc12	180	7%	-6%[46.1 µM]	-8%	-6%	1%
CCOC(=O)c1c(Nc2cccc(C)c2)nnc(-c2ccccc2)c1-c1ccccc1	-18	-4%	-21%[46.1 µM]	-1%	-8%	?
Cc1ccccc1NC(=O)c1ccc(F)c(S(=O)(=O)NCC2CCCO2)c1 (centres undefined)	28	.	.	30%	.	.
Cc1ccc(NC(=S)NCc2ccccc2)cc1[N+](=O)[O-]	-96*	?	7.1µM*	19%	-23%	16µM*
CCc1ccc(C(C)NC(=S)NC2CCCCC2)cc1 (centres undefined)	.	.	.	-11%	.	.
COc1ccc(CN(CCC#N)CCC2(c3ccccc3)CC(C)N(C)CC2C)cc1OC (centres undefined)	-18	-4%[7.34 µM]	13µM*	-7%	-7%[7.34 µM]	-15%
COc1ccccc1N(C)S(=O)(=O)c1ccc(C(=O)OCC(=O)Nc2cc(C)on2)cc1	?	.	9%	12%	.	-11%
CC(C)CC(=O)/C(=C/c1ccc(N(C)C)cc1)n1cncn1	-60*	-1%	-1%[46.1 µM]	-1%	-16%	-4%[46.1 µM]
OCc1cc(C(O)CNCCCCCCOCCCCc2ccccc2)ccc1O (centres undefined)	-60*	?	11µM*!	-18%	-20%	?
CCCCOc1ccc(CC(=O)N(C)OC)cc1	.	25%	.	.	-14%	.
Nc1nc(-c2cc(O)ccc2[N+](=O)[O-])cc(-c2ccccc2)c1[N+](=O)[O-]	-69*	-13%	-7%[46.1 µM]	-24%	-11%	-21%[46.1 µM]
N=c1c[n+](CC23CC4CC(CC(C4)C2)C3)[n-]o1	-75*	.	1%[46.1 µM]	-12%	-11%	-8%
CO/N=C/c1ccc(N2CCN(C(=O)c3cccc(C(F)(F)F)c3)CC2)c([N+](=O)[O-])c1	-22	.	?	?	.	-2%
CCC(=O)n1nc(NCc2ccc(OC)c(OC)c2)nc1NCc1ccc(OC)c(OC)c1	-27	.	-7%	18µM*	?	-2%
CCn1c(SCC(=O)c2[nH]c(C)c(C(C)=O)c2C)nnc1-c1ccncc1	5	-9%	2%	.	-6%	-1%
Nc1ncc(Br)nc1NC1CCOCC1	44	.	.	.	.	.
CCCSP1(=S)NCCCO1 (centres undefined)	-101*	.	-2%	-8%	-14%	-6%
Fc1ccccc1CNC(=S)Nc1cccc(C(F)(F)F)c1	-79*	?	?	-5%	?	?
CCCCc1c(Cc2cccc(F)c2)ncn1CCc1ccccc1OC	-66*	-14%	.	32µM*	-16%	.
Cc1nc2ccc(S(=O)(=O)N(C)CC(=O)Nc3ccc(Br)c(C)c3)cc2s1	?	-9%	-28%[46.1 µM]	?	-23%	3%[46.1 µM]
Clc1ccc(-c2csc3ncnc(Cl)c23)cc1	9	i	-2%	?	-12%	3%
CC1OC2CC(=O)OC2C2=C1C(=O)c1c(O)cccc1C2=O (centres undefined)	-106*	.	.	.	.	.
Cc1ccc(S(=O)(=O)c2nc(S(C)(=O)=O)sc2N2CCN(C)CC2)cc1	-104*	.	.	-2%	.	.
C[C@H]1[C@H](c2ccccc2)Oc2ccc(Cl)cc2S(=O)(=O)N1C[C@@H]1CCCN1C(=O)OC(C)(C)C	-29	.	?	.	.	.
SMILES	HCMV inh	VACV mCherry inh	MARV entry inh	FMDV inh	Vaccinia Venus	Lassa entry inh
Brc1cc2ccccc2[n+](Cc2ccccc2)c1	-101*	-18%	.	-8%	-18%	.
Cc1cccc(NC(=O)CNC(=O)CSc2nnc(C(F)(F)F)n2C)c1C	45	.	.	-13%	.	.
CN(c1ccccc1)S(=O)(=O)c1cc(C(=O)N2CCN(c3ccccn3)CC2)ccc1Cl	-16	.	?	13µM*	-21%	?
COc1ccc2sc3cccc(NCCN(C)C)c3c(=O)c2c1	2	3%	.	17%	-27%	.
O=C(c1ccc2c(=O)n(CCc3ccccc3)c(=O)[nH]c2c1)N1CCN(c2ccc(F)cc2)CC1	-38	?	?	11µM*	0%	?
C[C@H]1CN(Cc2ccccc2)C(=O)[C@H]1CC(=O)Nc1ccccc1	.	.	.	.	.	-9%[46.1 µM]
COc1cccc(C2(C)NC(=O)N(CC(=O)Nc3ccc(N4CCOCC4)cc3)C2=O)c1 (centres undefined)	32	i	7%	-17%	6%	10%
COc1ccc(Br)cc1CSC(=N)N	?	-6%	13µM*	-25%	0%	0%[46.1 µM]
CC(C)Nc1ncnc2c1ncn2[C@H]1CN(Cc2ccc(-c3ccccc3)cc2)C[C@@H](CO)O1	-66*	16%	.	?	-23%	.
OCCN1CCN(c2ncnc3c2ncn3[C@H]2CN(Cc3cccc(C(F)(F)F)c3)C[C@@H](CO)O2)CC1	-62*	i	.	-1%	-8%	.
Cc1nc2ccccc2c2oc(C(=O)NCCN3CCN(C)CC3)cc12	-70*	1%	.	0%	5%	.
COC(=O)c1ccc(-c2nc3cc(Cl)c(N)cc3s2)cc1	76	-27%	0.5µM*	10µM*	-11%	?
Cc1nc(N2CCN(Cc3ccc4c(c3)OCO4)CC2)c2cc(-c3ccccc3)sc2n1	-3	?	7.9µM*	-12%	-17%	-10%[46.1 µM]
COc1cc(-c2nc(-c3ccccc3)c(-c3cc([N+](=O)[O-])ccc3C)[nH]2)cc(OC)c1OC	-73*	.	?	-25%	?	?
Cc1ccc([C@H]2C[C@H](O)[C@@H](n3cc(-c4ccc(F)cc4)nn3)CN2Cc2cccs2)cc1	-39	?	.	-14%	?	?
CC(C)c1cccc(-c2csc(C(C)(O)c3cccc(F)c3)n2)c1 (centres undefined)	-26	-4%	.	-25%	-15%	.
O=C(NC1CCCC1)C(C1CC1)n1c(-c2ccccn2)nc2ccccc21 (centres undefined)	-2	-7%	.	-7%	-10%	.

Assay outcomes as filed in PubChem BioAssay.
